Screens (PubChem)
IMPase inh – IMPase inhibition in cells; CHO-M1 cells, IP1 accumulation, HTRF TR-FRET ratio; 120,000 tested, under 10 active; inhibition (IP1 accumulation), % at 46.1 µM; P97697; active = well fitted curve in the direction sought with a large enough effect in the signal ratio, not every such curve was filed as active; inconclusive = small, poorly fitted or top-dose-only effect, or a change in a side signal; inactive = no such curve, though single readings can be large or run the other way; the % refers to the signal ratio;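 also: cells stimulated with carbachol in lithium chloride buffer; higher means more IMPase inhibition seen as more IP1 and lower FRET ratio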
Target sequence (P97697 whole entry, looked up): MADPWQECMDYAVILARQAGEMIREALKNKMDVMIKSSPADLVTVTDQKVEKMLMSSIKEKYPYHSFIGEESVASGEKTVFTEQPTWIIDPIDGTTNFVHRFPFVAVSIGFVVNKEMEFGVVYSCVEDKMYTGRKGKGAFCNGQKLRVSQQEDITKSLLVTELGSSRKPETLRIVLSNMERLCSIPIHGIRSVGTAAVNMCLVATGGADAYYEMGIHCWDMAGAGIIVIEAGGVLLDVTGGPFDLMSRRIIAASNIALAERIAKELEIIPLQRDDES
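The IP-One HTRF competitive assay in carbachol-stimulated CHO-M1 cells quantifies cellular IP1. Compounds spanned up to 46 uM final, and activity is expressed as AC50 from concentration-response fits of the ratio and donor data.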
IMPase Li inh – IMPase inhibition in cells with lithium potentiation. AID 1457. Potency, µM (series often up to 59.4 µM), usual class: inhibitors. 0.35% of 210,000 active. CHO-M1 cells, IP1 TR-FRET (IP-One), carbachol + lithium;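 also: IP1 builds up when IMPase is blocked and the TR-FRET signal falls; nearly all actives have a fitted effect of over 50% in size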
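CHO cells stably expressing M1 receptor (2000/well, cultured 16–30 h) treated 30 min at 37C with compound plus low lithium. Cytosolic IP1 by TR-FRET (665/620 ratio and 620 channel) after 10 min lysis; AC50 by Hill fit.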
ALDH1A1 block – ALDH1A1 (human) enzyme inhibition; P00352; Purified ALDH1A1, NADH fluorescence, propionaldehyde substrate; Potency, µM (series often up to 75.3 µM), usual class: inhibitors; 7.3% of 220,000 active; AID 1030; active = well fitted inhibition curve with a large enough effect, not every such curve was filed as active; inconclusive = small, poorly fitted or top-dose-only effect, or another doubt; inactive = no such curve, though single readings can be large or run the other way
12-hLO inh – blocks human 12-lipoxygenase activity. Potency, µM (titrated, usually from 57.1 µM), actives largely listed as inhibitors. AID 1452. 0.12% of 150,000 active. purified 12-hLO, xylenol orange hydroperoxide absorbance; also: nearly all actives have a fitted effect of over 55% in size
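Purified human 12hLO (150 nM final) was preincubated with compounds for 15 min at room temperature in 25 mM Hepes pH 7.0, 0.01% Triton X-100, then reacted with 40 uM arachidonic acid for 30 min. Hydroperoxide was detected with ferrous iron/xylenol orange.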
NPSR antag – antagonists of human neuropeptide S receptor cAMP signaling | CHO-NPSR cells, cAMP TR-FRET, antagonist mode | Potency, µM (titrated, usually from 38.3 µM), actives largely listed as inhibitors | 1% of 220,000 active; also: nearly all actives have a fitted effect of over 50% in size
Target sequence (Q6W5P4 whole entry, looked up): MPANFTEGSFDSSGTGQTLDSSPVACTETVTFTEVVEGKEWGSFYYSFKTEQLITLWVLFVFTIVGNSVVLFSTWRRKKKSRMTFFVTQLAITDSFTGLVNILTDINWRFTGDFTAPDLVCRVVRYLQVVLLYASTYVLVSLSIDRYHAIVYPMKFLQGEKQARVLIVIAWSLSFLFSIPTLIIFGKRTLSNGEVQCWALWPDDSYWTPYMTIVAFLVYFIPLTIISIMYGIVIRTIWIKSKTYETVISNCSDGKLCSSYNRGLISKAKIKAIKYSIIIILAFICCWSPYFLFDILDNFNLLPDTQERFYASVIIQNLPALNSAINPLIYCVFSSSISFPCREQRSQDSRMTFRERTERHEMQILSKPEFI
HPGD inh – inhibitors of human 15-hydroxyprostaglandin dehydrogenase (HPGD). P15428. purified HPGD, NADH fluorescence kinetic, PGE2 substrate. Potency, µM, hits mostly inhibitors. 4.3% of 150,000 active; active = well fitted inhibition curve with a large enough effect, not every such curve was filed as active; inconclusive = small, poorly fitted or top-dose-only effect, or another doubt; inactive = no such curve, though single readings can be large or run the other way
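20 nM HPGD preincubated 15 min at room temperature with compound in 50 mM Tris-HCl pH 8, 0.01% Tween 20. Started with 1 mM NAD+ and 30 uM prostaglandin E2; NADH fluorescence (360/450 nm) read 5 times over 30-s intervals, last minus first.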
Numbers stand for hits; – = inactive; ? = inconclusive; · = no result given; [ ] = another dose, or the depositor's remark. In the library only some 8.9% were active in any assay of this set; here they are far more common. Unless noted, calls follow the shape of the dose curve; as a rule, active = well fitted curve in the direction sought with a large enough effect; inconclusive = small, poorly fitted or top-dose-only effect, or another doubt; inactive = no such curve, though single readings can be large; an effect the other way counts as inactive or inconclusive.

SMILES	IMPase inh	IMPase Li inh	ALDH1A1 block	12-hLO inh	NPSR antag	HPGD inh
Cc1nc2c(=O)n(C)c(=O)[nH]c2n1Cc1ccccc1	–	–	–	–	–	?
CCC1Oc2ccc(C)cc2N(CC(=O)N(Cc2ccc(C)o2)C2CC(C)(C)NC(C)(C)C2)C1=O (stereo not drawn)	·	–	–	–	–	–
COc1ccccc1NC(c1cccnc1)c1ccc2cccnc2c1O (stereo not drawn)	–	–	2.51µM	–	–	–
CC(C)CC(=O)O/N=C1\C(=O)N(Cc2ccc(Cl)cc2)c2ccc([N+](=O)[O-])cc21	–	–	?	–	–	14µM
C=CCn1c(SC(C)C#N)nc2sc(CC)cc2c1=O (stereo not drawn)	·	–	2µM	·	–	·
Cc1c(C(=O)N2CCCC(C)C2)sc2ncnc(N3CCCCC3C)c12 (stereo not drawn)	·	–	12.6µM	·	–	·
CCc1cc2c(-c3ccccc3)cc(=O)oc2c(CN2CCOCC2)c1O	–	–	?	–	–	–
O=C(CSc1nnnn1-c1ccccc1)Nc1ncc2c(n1)CC(c1ccco1)CC2=O (stereo not drawn)	–	–	5µM	–	–	–
Cc1cc(C(C#N)c2ccccc2)n2ncnc2n1 (stereo not drawn)	–	–	?	–	–	–
CCN(CC)c1ccc(CN2CCC(C(=O)NCc3ccc(C)cc3)CC2)cc1	·	–	14µM	·	–	·
Cn1nc(C(=O)Nc2sc3c(c2C#N)CCCC3)ccc1=O	·	–	2.2µM	·	–	·
Cc1nn2c(COc3ccc(NC(=O)c4ccccc4Cl)cc3)nnc2c2ccccc12	·	–	–	–	–	14µM
CCOCCCNC(C(=O)Nc1ccc(OC)c(Cl)c1)c1ccccc1 (stereo not drawn)	·	–	2.24µM	·	–	·
CC(C)(C)c1ccc(S(=O)(=O)CC(O)CSc2nc3c(cc2C#N)CCCC3)cc1 (stereo not drawn)	–	–	2µM	–	–	?
O=C(COC(=O)c1ccc(F)cc1)Nc1ccc(Cl)cn1	·	·	–	·	–	·
CCCN(CCC)CC(O)CN(c1ccccc1)S(=O)(=O)c1ccc(C)cc1 (stereo not drawn)	–	–	–	–	–	–
CCOc1ccc(NS(=O)(=O)c2cnc(Cl)c(Cl)c2)cc1	·	–	?	–	–	–
CCOC(=O)CCS(=O)(=O)c1nc(-c2ccccc2)cc(C(F)(F)F)n1	–	–	–	–	7.94µM	15.8µM
COc1ccc(S(=O)(=O)N(C)c2ccc(C(=O)NCC3CCCO3)cc2)cc1 (stereo not drawn)	–	–	–	–	–	2.8µM
CC1(C)Cc2c(c(=S)nc(-c3ccccc3)n2CCO)CO1	–	–	25µM	–	–	35µM
O=C1OCCC1Sc1nnc(-c2ccccc2Cl)n1Cc1ccccc1 (stereo not drawn)	·	–	–	–	–	–
N#Cc1c(NC(=O)C(F)(F)F)sc2c3c(=O)c4ccccc4c(=O)c=3oc3ccccc3c12	·	–	–[13.5 µM]	–[11.4 µM]	·	–
CCCOC(=O)Nc1ccc(C(N)=O)cc1	–	–	?	–	–	–
CC(C)(C)Cc1nnc(NC(=O)CN2C(=O)c3ccccc3C2=O)s1	·	–	22µM	·	–	·
CN(C)c1ccnc(Oc2ccccc2)c1C#N	–	?	?	–	–	?
SMILES	IMPase inh	IMPase Li inh	ALDH1A1 block	12-hLO inh	NPSR antag	HPGD inh
COc1ccc2nc(-c3ccc(N)cc3)[nH]c2c1	–	–	6.3µM	–	–	?
Cc1ccccc1CC1S/C(=N/N=C/c2ccco2)NC1=O (stereo not drawn)	·	·	·	·	–	·
O=C(Nc1nnc(SCc2ccc(Cl)cc2)s1)C1CCCO1 (stereo not drawn)	–	–	–	–	–	–
Cc1cc(C)nc(NS(=O)(=O)c2ccc(Br)s2)c1	–	–	25.1µM	–	–	?
CCc1ccc(C(=O)CCC2CCCCC2=O)cc1 (stereo not drawn)	–	–	?	–	–	16µM
CC(=O)N1CCC(C(=O)Nc2cc(C)cc(C)c2)CC1	·	·	–	·	–	·
CCN(CC)S(=O)(=O)c1cccc(-c2nnc(-c3ccc(C)cc3)o2)c1	–	–	11µM	–	–	–
O=C(Nc1ccc2c(c1)OCO2)N1CCN(c2ccc(F)cc2)CC1	·	–	–	·	–	·
O=C(CSc1nc2ccccc2o1)c1cc2ccccc2oc1=O	–	–	–	–	–	–
Cc1nc(NCc2ccc3c(c2)OCO3)c2oc3ccccc3c2n1	–	–	?	–	–	–
O=C(c1ccc(CNc2c(N3CCCC3)c(=O)c2=O)cc1)N1CCc2ccccc2C1	–	–	–	–	–	3.55µM
CCSC1(SCC)N=C(N)C2(C#N)C(c3ccc(OC)c(OC)c3OC)C12C#N (stereo not drawn)	–	–	?	–	?	8.91µM
CCOC(=O)c1cnc(SCC(=O)Nc2sc(C)c(C)c2C#N)nc1N	–	–	32µM	–	–	–
Cc1c(Cl)cccc1NC(=S)NC1CC1	·	–	?	–	–	–
Cc1ccc(S(=O)(=O)N2CCN(CC(=O)N/N=C\c3cccnc3)CC2)cc1	–	–	–	–	–	–
Cc1ccccc1C(=O)c1c[nH]c(C(=O)NCc2ccco2)c1	–	–	20µM	–	–	–
CCOc1cc(/C=N/N2C(=O)NC3(CCCCC3)C2=O)cc(Br)c1O	·	–	15µM	·	–	·
Cc1ccc(Cn2c(SCCN3CCCCC3)nc3c2c(=O)[nH]c(=O)n3C)cc1	–	–	?	–	–	28µM
COc1ccc(CCSc2nnc(C3CCCCC3)n2N)cc1	–	–	–	–	–	20µM
CCCCCCC[N+](CC)(CC)CCCCc1ccc(Cl)cc1	–	–	–	–	·	–
C=CCn1c(SCC(=O)c2ccc(CNC(C)=O)o2)nc2ccccc2c1=O	–	–	?	–	–	–
CCCC(C(=O)O)N1C(=O)/C(=C/c2cccn2C)SC1=S (stereo not drawn)	–	–	–	?	–	17.8µM
Cn1c2ccccc2c2cnn(CC(=O)Nc3cccc(F)c3)c(=O)c21	·	·	·	·	–	·
COc1ccccc1C1Nc2cccc3cccc(c23)N1	–	–	?	–	–	?
Cc1cc(N2CCN(S(=O)(=O)Cc3ccccc3)CC2)n2ncnc2n1	–[1.84 µM]	–	–	–	–	–
SMILES	IMPase inh	IMPase Li inh	ALDH1A1 block	12-hLO inh	NPSR antag	HPGD inh
CCOc1ccc(NC(=O)CSc2nc3ccccc3c(=O)n2CCCC(=O)N2CCCC2)cc1	?	·	–	–	–	·
Cc1sc(NC(=S)NC(=O)CCc2ccccc2)c(C(N)=O)c1C	·	11.2µM	?	–	–	–
COc1ccc(N(C(=O)c2cccc([N+](=O)[O-])c2)S(=O)(=O)c2cccs2)cc1	·	–	25.1µM	·	–	·
COc1ccccc1NC(=O)CSc1ccc2nnc(-c3cccnc3)n2n1	–	–	–	–	–	–
CCOc1ccc(S(=O)(=O)NN)cc1	–	–	2µM	–	–	–
COC(=O)Cn1c(CN2CCOCC2)nc2c1c(=O)[nH]c(=O)n2C	–	–	–	–	–	–
Cc1ccc(N/N=C/c2c(C)c(C#N)c(=O)n(C)c2O)cc1C	·	–	0.79µM	·	–	·
